Assay results: PubChem BioAssay AID1159580 (chemical genetic matrix, 2015)
Among all 5,500 compounds or so, about 2,000 (36%) were called active. About 18% were inconclusive and are not listed. Rule as the data show it: active = normalized growth mostly below about 0.91 (no sharp cut-off); inconclusive = no clear call, values can overlap the other calls; inactive = mostly above about 0.92. Some of the results follow.

Assay: chemical genetic growth profiling, strain panel (AID 1159580);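 also: tested at 20 µM; growth read once vehicle control cultures reached saturation at 30 °C; 1 = growth at the plate median or of vehicle wells; lower values mean less growth of the strain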
Settings: S. cerevisiae deletion strains, growth OD

Measured: normalized growth

C#C[C@]1(OC(C)=O)CCC2C3CCC4=C/C(=N\O)CCC4C3CC[C@@]21CC (stereo not given in full)
active: locus YAL021C, strain ccr4, active compounds read low 0.823 | locus YAL030W, strain snc1, active compounds read low 0.582 | locus YBL061C, strain skt5, active compounds read low 0.514 | locus YBR009C, strain hhf1, active compounds read low 0.403 | locus YBR023C, strain chs3, active compounds read low 0.612 | locus YBR231C, strain swc5, active compounds read low 0.333 | locus YBR279W, strain paf1, active compounds read low 0.879 | locus YCL011C, strain gbp2, active compounds read low 0.476 | locus YCL016C, strain dcc1, active compounds read low 0.77 | locus YCR088W, strain abp1, active compounds read low 0.898 | locus YDL005C, strain med2, active compounds read low 0.41 | locus YDL040C, strain nat1, active compounds read low 0.726 | locus YDR069C, strain doa4, active compounds read low 0.367 | locus YDR137W, strain rgp1, active compounds read low 0.242 | locus YDR159W, strain sac3, active compounds read low 0.267 | locus YDR195W, strain ref2 0.269 | locus YDR297W, strain sur2, active compounds read low 0.716 | locus YDR335W, strain msn5, active compounds read low 0.866 | locus YDR392W, strain spt3, active compounds read low 0.193 | locus YEL003W, strain gim4, active compounds read low 0.759 | locus YER015W, strain faa2, active compounds read low 0.918 | locus YER016W, strain bim1, active compounds read low 0.599 | locus YER155C, strain BEM2 (second series), active compounds read low 0.737 | locus YFR010W, strain ubp6, active compounds read low 0.761 | locus YGL167C, strain pmr1, active compounds read low 0.682 | locus YGL173C, strain kem1, active compounds read low 0.817 | locus YGL240W, strain doc1, active compounds read low 0.782 | locus YGL253W, strain hxk2, active compounds read low 0.71 | locus YHR013C, strain ard1, active compounds read low 0.315 | locus YHR027C, strain rpn1, active compounds read low 0.725 | locus YHR030C, strain SLT2, active compounds read low 0.671 | locus YHR079C, strain IRE1, active compounds read low 0.707 | locus YHR142W, strain chs7, active compounds read low 0.776 | locus YJL095W, strain BCK1 (second series), active compounds read low 0.503 | locus YJL095W, strain BCK1, active compounds read low 0.605 | locus YJL129C, strain trk1, active compounds read low 0.56 | locus YJL164C, strain tpk1, active compounds read low 0.469 | locus YJL166W, strain qcr8, active compounds read low 0.344 | locus YJL187C, strain SWE1, active compounds read low 0.582 | locus YKL160W, strain elf1, active compounds read low 0.495 | locus YLL001W, strain dnm1, active compounds read low 0.826 | locus YLL026W, active compounds read low 0.461 | locus YLL041C, strain sdh2, active compounds read low 0.775 | locus YLR027C, strain aat2, active compounds read low 0.513 | locus YLR113W, strain HOG1, active compounds read low 0.305 | locus YLR221C, strain rsa3, active compounds read low 0.638 | locus YLR258W, strain gsy2, active compounds read low 0.495 | locus YLR262C, strain YPT6 (second series), active compounds read low 0.18 | locus YLR320W, strain mms22, active compounds read low 0.558 | locus YLR342W, strain FKS1, active compounds read low 0.518 | locus YLR370C, strain arc18, active compounds read low 0.785 | locus YML120C, strain ndi1, active compounds read low 0.471 | locus YMR058W, strain fet3, active compounds read low 0.89 | locus YMR125W, strain sto1, active compounds read low 0.884 | locus YMR205C, strain PFK2, active compounds read low 0.358 | locus YMR231W, strain pep5, active compounds read low 0.45 | locus YNL071W, strain lat1, active compounds read low 0.476 | locus YNL209W, strain ssb2, active compounds read low 0.846 | locus YOR001W, strain rrp6, active compounds read low 0.767 | locus YOR070C, strain gyp1, active compounds read low 0.394 | locus YOR083W, strain WHI5, active compounds read low 0.619 | locus YOR106W, strain vam3, active compounds read low 0.281 | locus YOR231W, strain MKK1, active compounds read low 0.673 | locus YOR265W, strain rbl2, active compounds read low 0.668 | locus YOR270C, strain vph1, active compounds read low 0.512 | locus YOR290C, strain snf2, active compounds read low 0.563 | locus YPL051W, strain arl3, active compounds read low 0.456 | locus YPL078C, strain atp4, active compounds read low 0.835 | locus YPL106C, strain sse1, active compounds read low 0.824 | locus YPL240C, strain hsp82, active compounds read low 0.604 | locus YPL256C, strain CLN2, active compounds read low 0.752
inactive: locus YAL026C, strain drs2, active compounds read low 0.921 | locus YBR171W, strain sec66, active compounds read low 0.944 | locus YCL061C, strain MRC1, active compounds read low 0.94 | locus YCL069W, strain vba3, active compounds read low 0.984 | locus YDR001C, strain nth1, active compounds read low 0.998 | locus YDR334W, strain swr1, active compounds read low 1 | locus YEL037C, strain rad23, active compounds read low 0.993 | locus YEL061C, strain CIN8 (second series), active compounds read low 0.996 | locus YER111C, strain swi4, active compounds read low 1.01 | locus YGL227W, strain vid30, active compounds read low 0.97 | locus YJL092W, strain hpr5, active compounds read low 0.941 | locus YJL115W, strain asf1, active compounds read low 1.01 | locus YJL154C, strain vps35, active compounds read low 0.994 | locus YJR066W, strain TOR1, active compounds read low 0.863 | locus YKR026C, strain gcn3, active compounds read low 0.99 | locus YKR091W, strain srl3, active compounds read low 0.941 | locus YLR357W, strain rsc2, active compounds read low 0.937 | locus YLR384C, strain iki3, active compounds read low 1.01 | locus YMR129W, active compounds read low 0.986 | locus YNL183C, strain NPR1, active compounds read low 0.84 | locus YNL248C, strain rpa49, active compounds read low 0.996 | locus YNL322C, strain KRE1 (second series), active compounds read low 1.01 | locus YNR049C, strain mso1, active compounds read low 0.987 | locus YOR080W, strain dia2, active compounds read low 0.917
